# KB-3-1 cytotox: kills parental KB-3-1 adenocarcinoma cells | AID 1347075 | Potency, µM (top dose mostly 46.1 µM), actives largely listed as cytotoxic | KB-3-1 viability, CellTiter-Glo ATP luminescence, 72 h | 400,000 compounds, 1.4% hits; note: % is set by controls: 0 for no effect and ±100 for the full control effect; nearly all actives have a fitted effect of over 60% in size
#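 Parental KB-3-1 adenocarcinoma cells in phenol-red-free DMEM with 10% FBS were pin-treated with compounds at several concentrations, incubated 72 h at 37 °C, and viability read by CellTiter-Glo luminescence; concentration-effect curves were fitted after normalization.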
# MCF10A rereplic: inducers of DNA re-replication in MCF 10A breast cells; MCF 10A DNA re-replication, Hoechst nuclear intensity, 48 h; Potency, µM (top dose mostly 46.1 µM), inactives show at the highest dose activity, positive = re-replication, most hits filed as activators; 350,000 compounds, 2.9% hits; note: % of control where 0% means no effect; nearly all actives have a fitted effect of over 50% in size
# HT1080-NT tox: kills 2HG-producing HT-1080-NT fibrosarcoma cells. Potency, µM (series often up to 46.1 µM), for the others: at the top dose activity, negative = less viability, hits mostly cytotoxic. 360,000 compounds, 1.6% hits. HT-1080-NT fibrosarcoma viability, CellTiter-Glo ATP luminescence, 48 h. AID 686970;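 note: NT is the 2HG producing partner of a matched IDH1 knockdown line; 0% = DMSO-treated cells and -100% = media-only wells without cells; nearly all actives have a fitted effect of over 55% in size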
#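 Read-out is CellTiter-Glo luminescence after 10 minutes at room temperature, following 48 hours' compound treatment of HT-1080-NT cells (750 cells/well, RPMI, 5% FBS, 37 degrees C).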
# SW480 rerep: induces DNA re-replication in SW480 colon adenocarcinoma cells. SW480 DNA re-replication, Hoechst DNA content imaging, 48 h. Potency, µM (top dose mostly 46.1 µM), for inactives: at the top dose re-replication activation, usual class: activators. 340,000 compounds, 1.8% hits. AID 624297; note: % of control where 0% means no effect; nearly all actives have a fitted effect of over 55% in size
#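 Treated cells incubate 48 hr (37 C, 5% CO2), are stained 40 min with Hoechst, and nuclear fluorescence is enumerated; a rise in nuclei with high DNA signal marks re-replication.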
# KB-V1 cytotox: kills drug-selected multidrug resistant KB-V1 cells | KB-V1 MDR cells viability, CellTiter-Glo, 72 h | Potency, µM (series often up to 46.1 µM), actives largely listed as cytotoxic | 400,000 compounds, 3.4% hits; note: % is set by controls: 0 for no effect and ±100 for the full control effect; nearly all actives have a fitted effect of over 60% in size
#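 Following 72 h at 37 degrees C with compound, KB-V1 cell viability was read by CellTiter-Glo luminescence, medium being phenol-red-free DMEM plus 10% FBS; concentration-response parameters came from normalized, curve-fitted qHTS data.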
# HT1080 IDH1KD tx: toxicity to HT-1080 IDH1 knockdown cells (counter line); HT-1080 IDH1 knockdown viability, ATP luminescence, 48 h; Potency, µM (series often up to 46.1 µM), for the others: at the top dose activity, negative = toxicity, hits mostly cytotoxic; 360,000 compounds, 2% hits;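 note: 0% = DMSO wells and -100% = cell-free medium wells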
#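 HT-1080-IDH1KD cells (IDH1 knocked down), 750/well in RPMI with 5% FBS, treated with compound 48 h at 37 degrees C. Viability by CellTiter-Glo luminescence, normalised to DMSO and no-cell wells; concentration-response curves classed.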
# * marks the source's active call; other numbers are inactive results; i = inactive; ? = inconclusive; . = no result given; [ ] = another dose, or the depositor's remark. In the library only some 8% were active in any assay of this set; here they are far more common. Calls come from the whole dose curve; as a rule, active = well fitted curve in the direction sought with a large enough effect; inconclusive = small, poorly fitted or top-dose-only effect, or another doubt; inactive = no such curve, though single readings can be large; an effect the other way counts as inactive or inconclusive. Potency is the fitted concentration of half-maximal effect.
SMILES,KB-3-1 cytotox,MCF10A rereplic,HT1080-NT tox,SW480 rerep,KB-V1 cytotox,HT1080 IDH1KD tx
CCOc1cc(NC(=O)c2cccs2)c(OCC)cc1NC(=O)CCC(=O)NCC1CCCO1 (stereo not given),i,?,11.4%,6.51µM*,i,17.6%
COc1ccc(C2c3cc(OC)c(OC)cc3CC(=O)N2c2ccc(C)c(F)c2)cc1 (stereo not given),?,.,.,.,i,.
COc1ccc(CS(=O)(=O)/C(Cl)=C(/Cl)C(=O)Nc2ccc(OC)nc2)cc1,?,0.411µM*,23.1µM*,0.82µM*,3.66µM*,8.2µM*
Nc1cccc(-c2cn(-c3cc4cc(C#CC5(O)CCCCC5)ccc4oc3=O)nn2)c1,i,?,5.0%,-10.0%,i,6.2%
CCOC(=O)c1c(NS(=O)(=O)c2ccc(Br)cc2)sc2c1CCC2,i,?,-0.6%,1.3%,i,3.0%
O=C(CC1SC(=Nc2cccc3ccccc23)N(Cc2ccccn2)C1=O)Nc1ccccc1Br (stereo not given),?,?,-13.7%,15.2%,16.4µM*,-24.4%
CC(C)(C)S(=O)N1Cc2cc(CO)cc(CCO)c2[C@@H]1CCO (stereo not given in full),i,?,-0.6%,-36.5%,i,6.7%
Cn1c(SCC(=O)N/N=C/c2cccs2)nc2ccccc21,i,-2.4%,1.8%,0.1%,i,1.9%
CCOc1ccccc1C=NNC(=O)C(=O)NN=Cc1ccccc1OCC,i,-5.6%,-3.3%,-12.9%,i,-1.7%
Cc1nn2c(COc3ccc(NC(=O)c4ccccc4Cl)cc3)nnc2c2ccccc12,?,2.91µM*,?,8.2µM*,?,14.6µM*
COc1cc(CCC(=O)OCC(=O)NCC2CCCCC2)cc(OC)c1OC,i,-0.1%,1.2%,-4.4%,i,4.4%
C=CCN1C(=O)C(CC(=O)Nc2ccc(OC)cc2)N(Cc2ccco2)C1=S (stereo not given),i,-2.5%,-3.0%,0.4%,20.6µM*,-3.8%
O=S(=O)(NCc1ccccc1)c1ccc(S(=O)(=O)NCC2CCCO2)cc1 (stereo not given),?,-1.9%,-1.3%,?,i,-4.1%
CCS(=O)c1scc(-c2ccc(Cl)cc2)c1C#N (stereo not given),?,9.5%,-4.4%,-7.3%,20.6µM*,-0.4%
O=C1C2CCCCN2C(=O)N1CCCCN1CCN(c2ccccc2Oc2ccccc2)CC1 (stereo not given),i,?,-10.3%,?,i,-22.2%
CCCCCCN1C[C@@H](n2cc(COC(=O)c3ccccc3)nn2)[C@H](O)C[C@@H]1c1ccc(Cl)cc1,i,.,8.8%,.,i,6.3%
CC(NC(=S)Nc1ccc(F)cc1)C(c1cccs1)N1CCOCC1 (stereo not given),i,-4.9%,-3.9%,16.6%,i,-0.8%
CCOC(=O)c1[nH]c(C)c(C(=O)OCC(=O)NC(C)c2ccc(F)cc2)c1C (stereo not given),1.84µM*,?,3.66µM*,9.2µM*,i,3.66µM*
Cc1cccc(NC(=O)c2ccccc2NC(=O)C2CCCCC2)c1C,i,7.8%,-1.4%,-0.7%,18.4µM*,18.5%
Cc1cc(N2CCN(C)CC2)nc2ccc(NC(=S)NCCCN3CCc4ccccc4C3)cc12,i,?,18.4µM*,?,i,16.4µM*
c1ccc2c(-c3c[nH]c4ccccc34)c3ccccc3nc2c1,i,8.2µM*,?,?,i,?
CCCCC[C@@H](/C=C/C1C(=O)C=C[C@H]1C/C=C\CCCC(=O)OC)OC(C)=O (stereo not given in full),?,18.4µM*,?,-21.9%[9.22 µM],?,?
O=C1/C(=C/c2cccnc2)SC(=S)N1Cc1ccco1,13µM*,?,-18.4%,?,20.6µM*,?
CN(Cc1ccccc1)c1nc(-c2ccc([N+](=O)[O-])cc2)nc2ccccc12,i,16.4%,1.5%,1.0%,i,-3.3%
COc1cc(NC(=O)c2cnc(NCc3ccccc3)nc2C)cc(OC)c1OC,?,11.2%,?,17.1%,10.3µM*,?
SMILES,KB-3-1 cytotox,MCF10A rereplic,HT1080-NT tox,SW480 rerep,KB-V1 cytotox,HT1080 IDH1KD tx
CCCOC(=O)CCCCCCCCC(O)CN1CCCCC1 (stereo not given),i,10.2%,14.5%,-2.7%,i,20.7%
CCN(CC)c1ccc2cc(NC(=O)CCC(=O)O)c(=O)oc2c1,i,11.4%,-2.5%,17.4%,i,-0.3%
CC(=O)c1ccc(NS(=O)(=O)c2ccc(C(C)(C)C)cc2)cc1,i,2.0%,4.3%,0.9%,?,-7.2%
CC(C)n1c(N2CCN(C(=O)Nc3ccccc3)CC2)nc2ccccc21,i,0.7%,-0.5%,-0.6%,i,11.6%
Cc1nnc(NC(=O)CSc2nc3c([nH]c4ccccc43)c(=O)n2-c2ccc(Cl)cc2)s1,i,.,.,.,i,.
COc1ccc(N(C)S(=O)(=O)c2cccc3cccnc23)c(OC)c1,?,8.2µM*,11.2µM*,20.6µM*,?,8.91µM*
O=C(NCCCN1CCc2ccccc2C1)Nc1ccc(Cl)cc1,i,0.2%,?,-1.0%,14.6µM*,?
CCCN(CCC)S(=O)(=O)c1ccc(NC(=O)c2cc(C(=O)OC)cc([N+](=O)[O-])c2)cc1,i,18.9%,-6.7%,4.7%,10.3µM*,-3.9%
CN(C)c1ccc(/C=C/N2C=CCc3c2ccc2ccccc32)cc1,0.581µM*,.,.,.,?,.
O=C(N/N=C/c1ccc[nH]1)c1ccccc1O,?,-31.7%,-15.3%,?,5.17µM*,-11.0%
O=C(Cc1ccc(Oc2ccccc2)cc1)NO,i,.,.,.,i,.
O=C(NCCOc1ccccc1)c1ccccc1Cl,i,-1.8%,6.4%,1.0%,?,12.7%
CCCCc1ccc(NC(=O)CSC2=C(C#N)C(c3ccco3)C3=C(CCCC3=O)N2)cc1 (stereo not given),?,3.98µM*,?,20.6µM*,i,?
Cc1c(C(=O)Nc2nnc(C(F)(F)F)s2)oc2ccccc12,i,?,-13.8%,17.4%,18.4µM*,-1.7%
CCOc1ccc(CCNC(=O)c2cc3sccc3n2C)cc1OCC,i,10.3%,0.5%,6.1%,8.2µM*,-1.6%
CCCCCN1C(C(=O)c2ccccc2)=C(OC(=O)CC)c2ccccc2S1(=O)=O,?,.,.,.,i,.
COc1ccc(NC(=O)Nc2cc(C(C)(C)C)on2)cc1OC,i,-16.5%,10.4%,-6.5%,i,10.3%
O=C(Nc1nc2ccccc2s1)c1ccc([N+](=O)[O-])o1,?,20.6µM*,?,16.4µM*,?,-14.2%
O=C(CCC1CCCN(C(=O)c2ccco2)C1)NCc1ccccc1F (stereo not given),i,3.6%,-14.5%,3.9%,i,-28.6%
CCCCNC(=O)C[C@@H]1C[C@@]2(C(=O)OC)CC(C)(C)CC=C2N(Cc2ccc3c(c2)OCO3)C1=O,i,.,-19.1%,.,?,-14.9%
